KinaseGlo FLuc = Counterscreen for Luciferase (Kinase-Glo TM) Inhibition. 200,000 tested, 0.28% active. AID 1379, 2008. Kinase-Glo luciferase, ATP luminescence, 8 min. Potency, µM (doses to about 38.3 µM), for inactives: at the highest dose activity change, negative = inhibition, usual class: inhibitors; active = well fitted curve in the direction sought with a large enough effect; inconclusive = small, poorly fitted or top-dose-only effect, or another doubt; inactive = no such curve, though single readings can be large; an effect the other way counts as inactive or inconclusive; also: nearly all actives have a fitted effect of over 60% in size
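Light output from Kinase-Glo luciferase with luciferin and 10 uM ATP in 50 mM imidazole pH 7.2, KCl, MgCl2, Tween 20, BSA; compound pin-delivered, 8-min ambient incubation, then luminescence read.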
ALDH1A1 inh = qHTS Assay for Inhibitors of Aldehyde Dehydrogenase 1 (ALDH1A1). Aldehyde dehydrogenase 1A1 (Homo sapiens), P00352. Purified ALDH1A1, NADH fluorescence, propionaldehyde substrate. Potency, µM (titrated, usually from 75.3 µM), without a hit: at the highest dose activity, negative = inhibition, usual class: inhibitors. 220,000 tested, 7.3% active;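 also: plate controls were no enzyme wells and a reference inhibitor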
Target sequence (P00352 whole entry, looked up): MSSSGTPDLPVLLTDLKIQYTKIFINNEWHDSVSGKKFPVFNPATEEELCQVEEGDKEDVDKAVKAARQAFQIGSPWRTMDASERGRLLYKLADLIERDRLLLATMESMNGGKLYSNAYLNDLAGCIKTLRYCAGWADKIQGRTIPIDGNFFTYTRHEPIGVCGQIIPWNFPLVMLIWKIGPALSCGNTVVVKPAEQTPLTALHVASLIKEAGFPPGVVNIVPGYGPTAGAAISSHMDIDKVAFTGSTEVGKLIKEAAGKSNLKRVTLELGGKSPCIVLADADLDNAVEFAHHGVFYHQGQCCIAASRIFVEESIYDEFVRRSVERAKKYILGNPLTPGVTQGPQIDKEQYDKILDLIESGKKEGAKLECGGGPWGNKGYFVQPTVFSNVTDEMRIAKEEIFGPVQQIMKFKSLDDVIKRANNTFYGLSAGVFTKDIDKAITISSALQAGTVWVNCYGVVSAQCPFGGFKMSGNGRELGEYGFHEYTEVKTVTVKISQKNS
HPGD inh = qHTS Assay for Inhibitors of HPGD (15-Hydroxyprostaglandin Dehydrogenase). purified HPGD, NADH fluorescence kinetic, PGE2 substrate. Potency, µM, without a hit: at the top dose activity change, negative = inhibition, most hits filed as inhibitors. 150,000 tested, 4.3% active
Target sequence (P15428 whole entry, looked up): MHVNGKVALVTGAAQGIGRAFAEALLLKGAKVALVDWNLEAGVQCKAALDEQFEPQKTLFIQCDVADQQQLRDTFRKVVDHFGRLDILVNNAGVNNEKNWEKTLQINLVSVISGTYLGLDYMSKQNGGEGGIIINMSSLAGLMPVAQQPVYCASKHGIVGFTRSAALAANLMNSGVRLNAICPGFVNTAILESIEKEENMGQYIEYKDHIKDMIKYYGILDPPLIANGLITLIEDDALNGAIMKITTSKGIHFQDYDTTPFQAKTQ
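20 nM HPGD preincubated 15 min at room temperature with compound in 50 mM Tris-HCl pH 8, 0.01% Tween 20. Started with 1 mM NAD+ and 30 uM prostaglandin E2; NADH fluorescence (360/450 nm) read 5 times over 30-s intervals, last minus first.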
LMNA splice mod = qHTS Assay for Modulators of Lamin A Splicing; 200,000 tested, 0.01% active; Potency, µM (doses to about 46.1 µM), inactives show at the highest dose ratio change, negative = inhibition, most hits filed as inhibitors; HeLa LMNA splicing GFP/RFP minigene ratio, 48 h; active = well fitted inhibition curve with a large enough effect in the signal ratio, with a control signal flat, not every such curve was filed as active; inconclusive = small, poorly fitted or top-dose-only effect, or effect the other way, or a change in a side signal; the % refers to the signal ratio
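S3 HeLa cells stably expressing lamin A-EGFP splicing minigene plus DsRed2, 600 cells/well, 48 h compound exposure at 37C. Laser-scanning cytometry; analysed as GFP (500-530 nm)/RFP (575-640 nm) total intensity ratio; 0.5% DMSO vehicle.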
IMPase Li cell = qHTS Assay for Identifying the Cell-Membrane Permeable IMPase Inhibitors: Potentiation with Lithium; AID 1457, 2008; Potency, µM (series often up to 59.4 µM), inactives show at the top dose activity, negative = IMPase inhibition, hits mostly inhibitors; CHO-M1 cells, IP1 TR-FRET (IP-One), carbachol + lithium; 210,000 tested, 0.35% active; active = well fitted curve in the direction sought with a large enough effect; inconclusive = small, poorly fitted or top-dose-only effect, or another doubt; inactive = no such curve, though single readings can be large; an effect the other way counts as inactive or inconclusive;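 also: IP1 builds up when IMPase is blocked and the TR-FRET signal falls; plate controls were basal vehicle for no effect and high inhibitor control for full effect; nearly all actives have a fitted effect of over 50% in size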
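Test compounds were applied to CHO-M1 cells previously cultured for 16–30 h at 2000 per well. A small lithium amount accompanied them; after 30 min at 37C, IP1 was quantified by TR-FRET.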
* = called active by the depositor; u = inconclusive; x = no result shown; [ ] = remark or other dose. Shown are actives, neighbours in structure and some others; about 9% of the full set was active somewhere. Unless noted, calls follow the shape of the dose curve; as a rule, active = well fitted inhibition curve with a large enough effect (not every such curve was filed as active); inconclusive = small, poorly fitted or top-dose-only effect, or another doubt; inactive = no such curve, though single readings can be large or run the other way. Unless noted, % is scaled to controls: 0 for no effect and ±100 for the full control effect; potency is read from the fitted curve at half-maximal effect.

SMILES	KinaseGlo FLuc	ALDH1A1 inh	HPGD inh	LMNA splice mod	IMPase Li cell
O=C(CSc1ccccc1)N1CCN(C(=O)c2ccco2)CC1	1%	u	x	28%[46 µM]	13%
COc1ccc(NC(=S)NC(NC(=O)c2cccc3ccccc23)C(Cl)(Cl)Cl)c([N+](=O)[O-])c1 (stereo not given)	-3%	28µM*	-13%	u	20%[38.3 µM]
O=C(c1ccco1)N1CCN(c2nc3ccc(Cl)cc3s2)CC1	x	x	x	13%[46 µM]	x
FC(F)(F)c1cccc(NC(=S)NNC(=S)Nc2cccc(C(F)(F)F)c2)c1	x	1.6µM*	x	x	x
CC(C)c1onc(C(=O)Nc2cccc(O)c2)c1[N+](=O)[O-]	-2%	2%	x	x	-2%
CC1(C)CC(Cc2nc(=S)[nH][nH]2)C(=O)O1 (stereo not given)	-1%	-3%	x	x	3%
O=C(NC1=NCCS1)c1ccc([N+](=O)[O-])cc1Cl	-2%	10%	x	x	18%
CCN(C(=O)c1cc2cc3ccc(C)cc3nc2o1)c1ccc(OC)cc1	0%	u	-18%	-17%	10%
O=C(c1ccccc1)c1ccccc1C(=O)N1CCOCC1	2%	6%	-1%	-2%	10%[38.3 µM]
COc1cc(/C=N/NS(=O)(=O)c2ccc(C(C)(C)C)cc2)cc([N+](=O)[O-])c1O	x	7.9µM*	x	x	-1%
O=C(N/N=C1\CC2CC=CC12)c1ccc(COc2ccccc2)cc1 (stereo not given)	6%	-4%	22µM*	u	13%
O=C(CSc1nc2ccccc2c(=O)[nH]1)Nc1ccc(S(=O)(=O)N2CCCC2)cc1	1%	2.2µM*	14µM*	u	9%[38.3 µM]
Cc1cc(C)nc(-n2nc(C)cc2NC(=O)CN2CCc3ccccc3C2)n1	-1%	25µM*	4%	u	11%[38.3 µM]
Cc1cc(-c2csc(NC(=O)c3ccc(=O)[nH]c3)n2)c(C)n1Cc1ccco1	x	8.9µM*	x	22%[46 µM]	x
O=C(CSc1nnc2n(C3CCCC3)c(=O)c3ccccc3n12)N1CCCCCC1	-3%	u	-9%	7%	30%[38.3 µM]
CC(/C=C\C=C\c1ccccc1)=N\NC(=O)c1cncc(Br)c1	3%	22µM*	x	-28%[46 µM]	4%
COc1cc(NC(=S)NCc2cccs2)cc(OC)c1	-6%	-14%	18µM*	5%	0%
COc1ccc(OC)c(N(CC(=O)Nc2cccnc2)S(=O)(=O)c2ccccc2)c1	-1%	-8%	7.9µM*	0%	13%[38.3 µM]
O=C(O)CCc1ccc(S(=O)(=O)NCCc2ccccc2)cc1	x	1.8µM*	x	-2%	x
CCN(CC)C(=O)C1=C(C)NC(=S)NC1c1cccs1 (stereo not given)	0%	u	x	x	5%
Cc1ccc(Oc2ccc(OCC(=O)NC(CC(C)C)C(=O)O)cc2)cc1 (stereo not given)	4%	6.3µM*	x	-13%[46 µM]	7%
CO[C@]1(NC(=O)C2SC(=C(C(N)=O)C(=O)O)S2)C(=O)N2C(C(=O)O)=C(CSc3nnnn3C)CS[C@H]21 (stereo not given in full)	3%[17.1 µM]	8%[20.9 µM]	1%	u	2%
COC(=O)C1=C(C(=O)c2ccccc2)C(c2ccccc2)n2nnnc2N1 (stereo not given)	-2%	28µM*	x	-3%[46 µM]	1%
O=C(C1CCCO1)N1CCN(c2ccc(F)cc2)CC1 (stereo not given)	-2%	-5%	1%	-9%	10%
Fc1ccc(C[n+]2csc3ccccc32)cc1	-3%	4µM*	10µM*	u	-4%[38.3 µM]
SMILES	KinaseGlo FLuc	ALDH1A1 inh	HPGD inh	LMNA splice mod	IMPase Li cell
O=C(Nc1ccc(F)cc1)C(c1ccccc1)N1CCN(C(=O)c2ccco2)CC1 (stereo not given)	0%	5µM*	-18%	1%	16%[38.3 µM]
O=c1oc(Nc2ccccc2F)nc2ccccc12	x	20µM*	x	4%	x
COc1ccc(N=C2O/C(=C/c3sc(=S)n(CC4CCCO4)c3O)N=C2C#N)cc1 (stereo not given)	x	1.1µM*	x	x	x
O=C(NC(=S)Nn1cnc2c(cnn2-c2ccccc2)c1=O)c1ccccc1	-1%	18µM*	-23%	-14%	-9%
CCCCSc1nnc([C@H](CC(C)C)NC(=O)OC(C)(C)C)o1	-8%	-7%	-2%	1%	25%[38.3 µM]
O=[N+]([O-])c1ccc(Oc2ccc(/C=N/O)cc2)nc1	-1%	1%	x	x	-2%
CN(C)c1ccc(C2N(C(=O)N3CCOCC3)CCN2S(=O)(=O)c2ccccc2)cc1 (stereo not given)	-3%	1µM*	-14%	11%	0%[38.3 µM]
O=C(CCc1ccccc1)OCC(=O)c1cccc([N+](=O)[O-])c1	2%	u	x	16%[46 µM]	2%
Cc1ccc(S(=O)(=O)/N=C2/C=C(Sc3ncn[nH]3)C(=O)c3ccccc32)cc1	-1%	13µM*	0.89µM*	u	28%
CCCCn1c(-c2sccc2C)n[nH]c1=S	-3%	u	x	u	10%
Cn1cc(SCC(=O)N2CCOCC2)c2ccccc21	-1%	4%	-13%	-10%	9%[38.3 µM]
Cc1ccccc1Nc1nc(N)nc(COC(=O)CC2CC3CCC2C3)n1 (stereo not given)	-4%	-9%	-4%	u	3%
CCCCc1ccc(/C=C(\C#N)C(N)=S)s1	-5%	u	x	7%[46 µM]	2%
CC(C)(C)C1CCc2c(sc3nc(-c4cc5cc(Br)ccc5oc4=O)[nH]c(=O)c23)C1 (stereo not given)	x	x	x	26%[46 µM]	x
Cc1ccc2cc(CN(Cc3ccco3)C(=S)NCC3CCCO3)c(=O)[nH]c2c1 (stereo not given)	-7%	-8%	x	21%[46 µM]	5%
C1CCC(NC(=NC2C3CC4CC(C3)CC2C4)N2CCOCC2)CC1 (stereo not given)	x	0%	x	x	18%
CC1=NN(c2ccccc2)C(=O)C1/C=C1\NC(=S)NC1=O (stereo not given)	4%	13µM*	x	x	2%
CCCC1CCC(=C(C#N)C(N)=O)CC1 (stereo not given)	0%	-2%	-8%	4%	4%
CCOC(=O)C1=NN(c2ccc([N+](=O)[O-])cc2)CC1C(=O)OC (stereo not given)	1%	1.1µM*	-11%	-6%	11%
COc1ccc(C(CC(=O)O)NC(=O)c2cccs2)cc1 (stereo not given)	-2%	-1%	-3%	-1%	16%[38.3 µM]
O=C1CS/C(=C\[N+](=O)[O-])N1c1ccccc1	-10%	5µM*	-14%	-8%	-1%[38.3 µM]
Cc1ccc(CNC(=O)c2ccc(CS(=O)(=O)Cc3ccc(F)cc3)o2)cc1	x	x	x	-4%[46 µM]	x
Cc1ccc(N(CC(=O)NCc2ccc(F)cc2)C(=O)c2csnn2)cc1C	-1%	-1%	x	u	5%
C=Cc1ccc(C=C)cc1	x	14µM*	-4%	x	6%

Assay outcomes (PubChem BioAssay)
